High-throughput results: PubChem BioAssay, National Center for Advancing Translational Sciences (NCATS)
Rows were chosen to be rich in hits. Some 9.4% of all compounds tested hit in one or more screens of this group.
IMPase Li inh: qHTS Assay for Identifying the Cell-Membrane Permeable IMPase Inhibitors: Potentiation with Lithium | Potency, µM (titrated, usually from 59.4 µM), for inactives: at the top dose activity, negative = IMPase inhibition, usual class: inhibitors | CHO-M1 cells, IP1 TR-FRET (IP-One), carbachol + lithium | 0.35% of 210,000 active;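 note: IP1 builds up when IMPase is blocked and the TR-FRET signal falls; potency is the fitted concentration of half-maximal effect; plate controls were basal vehicle for no effect and high inhibitor control for full effect; nearly all actives have a fitted effect of over 50% in size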
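Steps: plate 2000 CHO-M1 cells per well and culture 16–30 h; add compound and lithium; incubate 30 min, 37C; add d2-IP1 tracer and Eu cryptate anti-IP1 antibody in lysis buffer; read after 10 min at room temperature.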
IMPase inh: qHTS Assay for Identifying the Cell-Membrane Permeable IMPase Inhibitors; CHO-M1 cells, IP1 accumulation, HTRF TR-FRET ratio; inhibition (IP1 accumulation), % at 46.1 µM; 120,000 tested, under 10 active; AID 901, 2007; active = well fitted curve in the direction sought with a large enough effect in the signal ratio, not every such curve was filed as active; inconclusive = small, poorly fitted or top-dose-only effect, or a change in a side signal; inactive = no such curve, though single readings can be large or run the other way; the % refers to the signal ratio;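 note: cells stimulated with carbachol in lithium chloride buffer; plate controls were DMSO basal wells for no effect and reference inhibitor wells for full effect; higher means more IMPase inhibition seen as more IP1 and lower FRET ratio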
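In this qHTS, compounds (final up to 46 uM) act on CHO-M1 cells that are then activated through the M1 receptor with carbachol, in pH 7.4 buffer containing 50 mM LiCl, for 30 min. IP1 accumulation is quantified by the IP-One immunoassay.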
HPGD inh: qHTS Assay for Inhibitors of HPGD (15-Hydroxyprostaglandin Dehydrogenase); AID 894, 2007; 15-hydroxyprostaglandin dehydrogenase [NAD(+)] (Homo sapiens), P15428; Potency, µM, without a hit: at the highest dose activity change, negative = inhibition, hits mostly inhibitors; purified HPGD, NADH fluorescence kinetic, PGE2 substrate; 4.3% of 150,000 active; active = well fitted inhibition curve with a large enough effect, not every such curve was filed as active; inconclusive = small, poorly fitted or top-dose-only effect, or another doubt; inactive = no such curve, though single readings can be large or run the other way; note: potency is the fitted concentration of half-maximal effect; % is set by controls: 0 for no effect and ±100 for the full control effect
Target sequence (P15428 whole entry, looked up): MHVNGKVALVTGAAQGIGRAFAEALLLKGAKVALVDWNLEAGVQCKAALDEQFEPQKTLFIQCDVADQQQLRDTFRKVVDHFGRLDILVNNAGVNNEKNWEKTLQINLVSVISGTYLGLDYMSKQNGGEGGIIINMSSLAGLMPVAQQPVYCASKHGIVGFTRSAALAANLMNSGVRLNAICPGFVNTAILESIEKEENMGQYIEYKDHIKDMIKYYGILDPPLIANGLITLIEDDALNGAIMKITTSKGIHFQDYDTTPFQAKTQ
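NADH formation kinetics: reaction with 30 uM PGE2 and 1 mM NAD+ (final), 20 nM enzyme, Tris-HCl pH 8 with Tween 20, after 15 min compound preincubation at room temperature. Fluorescence change, last versus first of five reads.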
HTT aggregate: qHTS Multiplex Assay to Identify Dual Action Probes in a Cell Model of Huntington: Aggregate Formation (GFP); PC12 HttQ103-GFP aggregates, Acumen cytometry, 40 h; Potency, µM (highest dose often 46.1 µM), without a hit: top-dose activity change, negative = inhibition, most hits filed as inhibitors; 1.1% of 220,000 active; AID 1688, 2009; note: potency is the fitted concentration of half-maximal effect; % is set by controls: 0 for no effect and ±100 for the full control effect; nearly all actives have a fitted effect of over 60% in size
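PC12 cells with ecdysone-inducible HTT exon1 Q103-GFP, induced by 100 nM tebufenozide, given compounds in a concentration series. GFP aggregates (1–25 um, 6 SD above background) counted in lysates by laser-scanning cytometry, 488 nm excitation.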
HTT ATP protect: qHTS Multiplex Assay to Identify Dual Action Probes in a Cell Model of Huntington: Cytoprotection (ATP) | PC12 HTT-Q103 induced, cytoprotection, ATP luminescence, 40 h | Potency, µM (top dose mostly 56.4 µM), for inactives: cytoprotection (ATP increase), most hits filed as activators | 0.14% of 230,000 active; note: potency is the fitted concentration of half-maximal effect; % of control where 0% means no effect; nearly all actives have a fitted effect of over 45% in size
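Compounds added alongside 100 nM tebufenozide, which induces toxic Q103 huntingtin exon 1-GFP in stable PC12 cells; surviving cells quantified by luminescent ATP measurement. Medium: phenol red-free DMEM, 5% equine and 5% calf serum.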
ALDH1A1 block: qHTS Assay for Inhibitors of Aldehyde Dehydrogenase 1 (ALDH1A1); 7.3% of 220,000 active; Potency, µM (highest dose often 75.3 µM), without a hit: at the highest dose activity, negative = inhibition, hits mostly inhibitors; Aldehyde dehydrogenase 1A1 (Homo sapiens), P00352; Purified ALDH1A1, NADH fluorescence, propionaldehyde substrate; active = well fitted inhibition curve with a large enough effect, not every such curve was filed as active; inconclusive = small, poorly fitted or top-dose-only effect, or another doubt; inactive = no such curve, though single readings can be large or run the other way;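 note: potency is the fitted concentration of half-maximal effect; plate controls were no enzyme wells and a reference inhibitor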
Target sequence (P00352 whole entry, looked up): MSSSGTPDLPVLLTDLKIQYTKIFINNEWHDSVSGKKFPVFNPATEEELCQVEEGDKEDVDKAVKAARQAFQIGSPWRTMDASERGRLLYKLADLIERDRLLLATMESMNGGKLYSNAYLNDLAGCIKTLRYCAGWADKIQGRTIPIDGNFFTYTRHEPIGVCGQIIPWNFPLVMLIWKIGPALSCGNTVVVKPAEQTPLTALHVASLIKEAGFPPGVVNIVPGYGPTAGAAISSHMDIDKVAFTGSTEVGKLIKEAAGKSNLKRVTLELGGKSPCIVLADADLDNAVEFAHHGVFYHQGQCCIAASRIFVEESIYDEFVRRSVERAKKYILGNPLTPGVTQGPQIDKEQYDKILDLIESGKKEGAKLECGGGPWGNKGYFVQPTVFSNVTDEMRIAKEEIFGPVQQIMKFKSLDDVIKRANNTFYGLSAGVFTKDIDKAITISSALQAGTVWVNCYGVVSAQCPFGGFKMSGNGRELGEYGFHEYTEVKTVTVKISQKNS
* = called active by the depositor; ? = inconclusive; . = no result shown; ! = not confirmed by another sample; [ ] = dose if it differs, or a comment. Unless noted, calls come from the whole dose curve; as a rule, active = well fitted curve in the direction sought with a large enough effect; inconclusive = small, poorly fitted or top-dose-only effect, or another doubt; inactive = no such curve, though single readings can be large; an effect the other way counts as inactive or inconclusive.

SMILES	IMPase Li inh	IMPase inh	HPGD inh	HTT aggregate	HTT ATP protect	ALDH1A1 block
COCc1ccc(O)c2ncccc12	23%[38.3 µM]	-3	-12%	11µM*	-73%[10 µM]	3%
COc1ccc(Br)cc1[C@@H]1Nc2ccc(C(=O)O)cc2[C@@H]2C=CC[C@@H]21	.	-6	.	.	.	.
CCC(CO)n1c(SCc2cc([N+](=O)[O-])cc3c2OCOC3)nc2ccccc2c1=O (stereo not drawn)	15%	.	-13%	?	14%[10 µM]	-10%
N#Cc1c(-n2cccc2C=O)sc2c1CCCC2	0%	.	.	-21%	-44%	32µM*
O=C(NC1CCCCC1)Sc1ccc(Cl)cc1	33%[38.3 µM]	3	8.9µM*	-1%	-24%[10 µM]	?
CCN(CC(=O)Nc1ccc2c(c1)OC(F)(F)O2)Cc1nc2ccccc2c(=O)[nH]1	20%[38.3 µM]	4	-3%	4%	-20%	?
O=C(CCc1ccc(S(=O)(=O)N2CCOCC2)cc1)N/N=C/c1ccc(F)cc1F	11%	.	.	-27%	-10%	-9%
O=[N+]([O-])/C(C(Cl)=C(Cl)Cl)=C(/Sc1ccccc1)N1CCCCC1	.	.	.	8%[9.22 µM]	6%[10 µM]	18µM*
Cc1ccccc1S(=O)(=O)Nc1nc2ccccc2nc1Cl	3.5µM*	.	.	-4%	-28%	?
CCCN(C#N)c1nc(NCC)nc(NC(C)C)n1	-7%[38.3 µM]	0	-5%	-6%	-23%	10µM*
Brc1ccc2ncnc(Nc3ccc(N4CCOCC4)cc3)c2c1	20%[38.3 µM]	15	-7%	8.9µM*	5%	-9%
CCCCC(=O)N1CCN(c2ccc(OC)cc2[N+](=O)[O-])CC1	-3%	.	14µM*	-9%	44%[10 µM]	?
CCOCCn1c(SC(C)C(C)=O)nc2c1c(=O)[nH]c(=O)n2C (stereo not drawn)	.	.	.	-5%[9.22 µM]	-6%[10 µM]	.
CCCCCCCCCCCC(=O)OCC(O)CO (stereo not drawn)	.	.	.	-1%	3%	.
OC[C@@H](O)[C@@H](O)[C@@H](O)[C@@H](O)c1nc2ccc(Cl)cc2[nH]1	5%	.	-5%	.	1%[10 µM]	7%[13.5 µM]
O=C(NCc1ccco1)c1csc(Nc2ccccc2Cl)n1	8%	-5	16µM*	-18%	5%[10 µM]	?
CCN(CC)C(=O)c1c(NC(=O)c2cccc(C)c2)sc2c1CCC(C)C2 (stereo not drawn)	.	-3	.	.	.	.
Cc1ccc(C)n1-c1ccc(-c2nnc3n2CCCCC3)s1	13µM*	?	3.2µM*	7%	24%	?
COC(=O)c1ccc(NC(=O)CSC2=NCCN2)cc1	0%	7	-7%	28%	0%[10 µM]	-17%
Cc1nnc(SC/C=C/c2ccccc2)n(N)c1=O	-5%	.	.	9%	-49%	1%
CCOc1cc(C=O)ccc1OCC(N)=O	-2%	.	.	1%[9.22 µM]	-2%[10 µM]	11µM*
O=C(CNC(=O)c1ccc(F)cc1)N/N=C/c1ccc(O)c([N+](=O)[O-])c1	4%	8	25µM*	?	12%[10 µM]	?
CC(NC(=O)c1sc2cc([N+](=O)[O-])ccc2c1Cl)C(C)(C)C (stereo not drawn)	.	4	.	28%	-26%[10 µM]	0.56µM*
COC(=O)C1C(=O)c2c([nH]c(C(=O)OC3CCCCCC3)c2C)CC1C (stereo not drawn)	8%[38.3 µM]	-5	-5%	0.001µM*	.	?
CCN(CC)c1cccc(OC2=NS(=O)(=O)c3ccccc32)c1	.	9	.	23%	0%	22µM*
SMILES	IMPase Li inh	IMPase inh	HPGD inh	HTT aggregate	HTT ATP protect	ALDH1A1 block
C/C=C/OC(=O)NC(c1ccccc1)[C@]1(C(C)=O)CCOC1=O (stereo partly drawn)	.	.	.	.	?	-17%[13.5 µM]
O=S(=O)(c1cccc(-c2nnc3n2CCCCC3)c1)N1CCCC1	6%	.	.	2%	-17%	-3%
CCC(C)OC(=O)/C(C#N)=C\c1ccc(-c2cccc(C(F)(F)F)c2)o1 (stereo not drawn)	.	-12	.	.	.	.
O=C(CN(C(=O)CNS(=O)(=O)c1ccccc1)c1ccc2c(c1)OCCO2)NCc1ccco1	2%[38.3 µM]	?	-5%	3%	-5%[10 µM]	2%
O=C(CC(c1cccs1)S(=O)(=O)c1ccccc1)c1ccc(F)cc1 (stereo not drawn)	5%	.	-1%	-6%	-15%[10 µM]	25µM*
COCCOC(=O)C1=C(C)NC(=O)NC1c1cn(-c2ccccc2)nc1-c1ccccc1 (stereo not drawn)	.	3	.	.	.	.
Cc1csc(SCc2nc3scc(-c4ccccc4)c3c(=O)[nH]2)n1	-4%	.	.	-20%	-26%	?
COc1ccc(Cc2nnc(N/N=C/c3ccc(O)cc3O)[nH]c2=O)cc1OC	30%	.	32µM*	10%	18%[10 µM]	-7%
COc1ccc2nc3c(nc2c1)C(=O)c1ccccc1-3	.	.	-4%	.	.	3%
O=C(c1c[nH]c(C(=O)N2CCN(Cc3ccccc3)CC2)c1)C1CCCCC1	15%	.	.	-11%	17%[10 µM]	7.9µM*
CCCCCCN(C(=O)CCCCCN1C(=O)NC(C2CCCCC2)C(C(=O)OCc2ccccc2)=C1C)C(C(=O)NCCCC)c1ccc(OCC(=O)OC)c(C(=O)OC)c1 (stereo not drawn)	2%	.	-16%	.	-36%	28µM*
Cc1c(-n2c(O)c(C3=c4ccccc4=NC3=O)sc2=S)c(=O)n(-c2ccccc2)n1C	21%	.	.	10%	-160%	7.9µM*
CCCc1cc(-c2[nH]ncc2-c2ccc3c(c2)OCCCO3)c(O)cc1OC	32%[38.3 µM]	6	-30%	?	-16%	?
O=C(CSc1nc2ccccc2s1)N1CCN(C(=O)c2ccco2)CC1	14%	-9	-27%	9%	-6%[10 µM]	14µM*
COc1cc(C2N(c3ccccn3)C(=O)C3CCCN32)cc(OC)c1OC (stereo not drawn)	.	0	.	-4%	-9%	22µM*
Cc1ccc(N2C(=O)[C@@H]3[C@H](C2=O)C2c4ccccc4C=CN2[C@@H]3C(=O)c2ccco2)c(C)c1 (stereo partly drawn)	14%[38.3 µM]	6	35µM*	21%	4%[0.074 µM]	7.9µM*
CC(C)(C)c1cc(C(=O)NCc2ccccc2)ccn1	6%[38.3 µM]	3	-18%	11µM*	-9%	4%
